Screens as filed in PubChem.
A selection: hits, their analogues and other compounds. The true share with any hit is near 12%.
hDAT+cocaine = modulates human dopamine transporter uptake under cocaine. 110,000 compounds, 1.3% hits. Q01959. B-score at 10 µM. LLC-PK1 hDAT cells, [14C]-dopamine uptake with cocaine IC80; actives deviate in either direction;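 active = Z score or B-score, a plate-position-corrected score, falls beyond the plate's 99.7% confidence bounds, in either direction; inactive = both scores lie inside the 99.7% bounds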;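 note: scored against the spread of the other compound wells on the same plate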
Target sequence (Q01959 whole entry, looked up): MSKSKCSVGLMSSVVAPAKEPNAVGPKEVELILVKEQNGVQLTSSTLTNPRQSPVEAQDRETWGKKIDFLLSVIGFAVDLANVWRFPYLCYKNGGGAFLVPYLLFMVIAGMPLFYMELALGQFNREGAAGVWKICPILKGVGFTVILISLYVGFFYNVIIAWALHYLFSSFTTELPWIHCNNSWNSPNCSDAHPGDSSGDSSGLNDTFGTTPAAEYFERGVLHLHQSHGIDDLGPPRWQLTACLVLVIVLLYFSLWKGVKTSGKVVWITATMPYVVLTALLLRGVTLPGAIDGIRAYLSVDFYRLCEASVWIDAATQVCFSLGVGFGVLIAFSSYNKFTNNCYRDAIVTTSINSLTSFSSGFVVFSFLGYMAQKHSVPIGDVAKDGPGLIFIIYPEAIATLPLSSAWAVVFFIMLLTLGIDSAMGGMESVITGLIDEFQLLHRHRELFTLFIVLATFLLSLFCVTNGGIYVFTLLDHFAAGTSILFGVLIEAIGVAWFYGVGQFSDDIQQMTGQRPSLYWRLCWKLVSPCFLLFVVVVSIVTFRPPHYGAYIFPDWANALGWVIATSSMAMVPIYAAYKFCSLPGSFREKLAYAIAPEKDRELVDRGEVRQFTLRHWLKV
PLAP act = activators of human placental alkaline phosphatase; purified PLAP enzyme, luminescent substrate read-out; hits give high values; 96,000 compounds, 1.2% hits; activation fold at 20 µM; in the data active = activation fold above about 2
Cav32 inh = human Cav3.2 channel inhibition, primary screen | Cav3.2-expressing cells, Fluo-4 calcium fluorescence FDSS; hits give low values | O95180 | B-score at 10 µM | 100,000 compounds, 4% hits;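 active = single-dose well whose peak fluorescence ratio is a statistical outlier from its plate by either plate-standardised score or position-corrected B-score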
PostGolgi ctrl = inhibits growth of the yeast control strain; 98,000 compounds, 5% hits; inhibition, % at 10 µM; efflux-deficient yeast background strain, growth absorbance A615, 16 h; AID 738
D1 mod = allosterically modulates the human D1 dopamine receptor. P21728. HEK293 D1, CRE-luciferase, dopamine EC30 potentiation; actives deviate in either direction. B-score at 10 µM. 58,000 compounds, 5.9% hits;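 active = luminescence count or its row- and column-corrected plate score outside the 99.7% band of the plate's sample wells, on either side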
PostGolgi yeast = growth inhibition of a yeast mutant, post-Golgi transport screen; 98,000 compounds, 0.9% hits; post-Golgi transport phenotypic cell assay; inhibition, % at 10 µM;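 note: yeast cells grown in 1536-well plates; yeast grown about 18 h at 30C before absorbance read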
* hit, by the source's call; x = no result given. Cut-off read from the data, not from the text of the source, unless noted: active = inhibition above about 30%; inactive = the rest.

SMILES	hDAT+cocaine	PLAP act	Cav32 inh	PostGolgi ctrl	D1 mod	PostGolgi yeast
O=C(Nc1c(C(=O)O)oc2ccc(Br)cc12)c1ccccc1	-0.2	1.4	-1.5	10	0.017	2
CC(=O)c1ccc(-n2c(-c3cc(-c4ccco4)[nH]n3)n[nH]c2=S)cc1	-0.62	2.6*	0.64	2	x	0
COc1ccc(C(C(=O)NC2CCCCC2)N(Cc2cccs2)C(=O)Cc2c[nH]c3ccccc23)cc1 (stereo not drawn)	0.67	1.3	-6.4*	10	x	-6
O=C(c1ccc2ccccc2n1)N1CCN(c2ccccc2O)CC1	0.023	1.3	0.71	11	x	0
CCCOc1ccccc1Nc1nnc(C)c(=O)[nH]1	-0.044	1.3	0.3	12	-0.13	2
COc1ccc(C(C)=O)cc1CSCCC#N	0.0015	0.9	0.8	3	x	-3
O=C(O)c1ccc(S(=O)(=O)N2CCC(c3nc(-c4ccccc4Cl)no3)CC2)cc1	x	1.6	0.27	-3	0.24	-10
CCN(CC)CCCN1CC(O)=C(c2nc3ccccc3s2)C1=N	-0.44	2.2*	0.25	-8	x	-4
COCCCNC(=O)C1CCN(C(=O)Nc2ccc(Cl)cc2)CC1	0.041	1.1	0.97	-2	0.16	5
C=CC[N+](C)(C)C/C(Cl)=C(\Cl)c1ccccc1	0.61	0.8	0.36	0	x	-3
Cc1ccccc1CS(=O)(=O)c1nnc([C@H](Cc2ccccc2)NC(=O)OC(C)(C)C)o1	-0.13	1.6	-1.4	51*	x	37*
N#CC1=C(SCC(=O)NC2CC2)NC(=O)C(C#N)C12CCCCC2 (stereo not drawn)	-0.019	1.2	-0.038	4	-0.34	2
O=C1c2ccccc2C(Nc2ccc3c(c2)OCCO3)N1c1ccc(Cl)cn1 (stereo not drawn)	-0.87	1	-0.023	35*	-0.089	1
COC(=O)CCC(=O)Nc1cccc(Br)c1	-1.4	0.9	0.34	8	0.42	-2
CC(NC(=O)c1cc2c(=O)n(C)c3ccccc3c2n1C)c1ccc2c(c1)OCCO2 (stereo not drawn)	0.31	x	-0.051	x	-4.6*	x
O=C(NCCc1ccc(Cl)cc1)c1cccnc1	-0.66	1.2	0.024	10	x	-6
O=C(c1cc2ccccc2o1)N1CCN=C1SCc1cccnc1	-0.26	0.8	1.3	11	-1.8*	-3
CC(=O)NC1CC(C)(C)N(OC(C)=O)C(C)(C)C1	-1.5	0.9	x	-2	0.22	3
O=C(Nc1cc(C(F)(F)F)cc(C(F)(F)F)c1)c1ccc(Cn2cc(C(F)(F)F)ccc2=O)cc1	x	1	-6.7*	-3	x	9
CCCC1S/C(=N/N=C/c2ccc(OC)cc2)N(Cc2ccccc2)C1=O (stereo not drawn)	-0.65	0.8	-3.6*	-2	x	-8
CCCn1c(=O)c(C(=O)Nc2nnc(CC)s2)c(O)c2ccccc21	x	1	x	x	-0.012	x
Cc1ccc(OCC(=O)OCC(=O)c2c(N)n(C)c(=O)n(C)c2=O)cc1C	0.46	0.9	1.1	7	x	-7
CC(C)=CCc1c(O)cc(O)c2c(=O)c3c(CC=C(C)C)c(O)ccc3oc12	1.7	x	0.42	x	x	x
O=C(Cn1nnc(-c2ccc(Cl)cc2)n1)NCC1CCCCC1	0.67	0.1	-0.19	5	-0.61	-4
Cc1nn(-c2ccc(C(=O)O)cc2)c(N)c1-c1ccccc1	x	0.9	x	9	x	4
SMILES	hDAT+cocaine	PLAP act	Cav32 inh	PostGolgi ctrl	D1 mod	PostGolgi yeast
CCOC(=O)Cn1c(=O)oc2cc(S(=O)(=O)NCc3ccccn3)ccc21	0.5	2*	x	8	-0.34	4
O=C(Nc1ccccc1)c1ccc(Cn2cc(C(F)(F)F)ccc2=O)cc1	-0.012	1.1	-0.088	10	x	4
CC(C)NC(=O)c1ccccc1-c1nc(-c2ccccc2Cl)no1	-0.37	1	0.068	8	-0.24	-3
Cc1cc(NC(=O)CCC(=O)N(Cc2cccs2)C(C(=O)NC2CCCC2)c2ccncc2)no1 (stereo not drawn)	-0.22	1.4	0.82	-2	-0.0033	8
COc1ccc2c(=O)c3c(=O)n(Cc4ccco4)c(-c4cc(OC)c(OC)c(OC)c4)nc3oc2c1	0.98	x	-0.053	x	0.29	x
CCOc1ccccc1C(=O)Nc1cc(Cl)ccc1O	-1	1.2	0.22	87*	x	9
Cc1[nH]nc(SCC(=O)N2CCCCC2)c1[N+](=O)[O-]	-0.48	0.9	-0.15	5	x	7
O=C(COc1ccccc1)N/N=C/c1cc2c(cc1[N+](=O)[O-])OCO2	-0.004	1	-0.24	12	x	13
Cc1nc2ccc(S(=O)(=O)NCC(=O)N3CCCC(C)C3)cc2s1 (stereo not drawn)	0.47	1.1	0.53	4	0.43	5
O=C(CN1CCN(c2cccc(C(F)(F)F)c2)CC1)Nc1cccc(C(F)(F)F)c1	-0.84	1.4	-5.5*	35*	x	-2
COC(=O)Cn1cc(/C=N/NC(=O)c2ccc(C#N)cc2F)c2ccccc21	0.97	1.1	0.034	40*	x	2
CCc1ccc2oc(-c3cc(N=Cc4cccc(OC)c4O)ccc3O)nc2c1	0.96	1.3	-0.41	33*	-5.6*	9
Clc1ccc(/C=C/c2nc3ccccc3[nH]2)cc1	-0.32	1	-0.053	14	x	4
Cc1nc(N2CCN(Cc3nc4ccccc4[nH]3)CC2)c2oc3ccccc3c2n1	2.5*	1.9	0.77	2	x	-19
C/C=C(\C)C(=O)NCCN1C2=NC[C@@H](Cc3ccccc3)N2C[C@@H]1Cc1ccc(OC)cc1	-1.4	x	0.8	x	x	x
O=C(COc1ccc(Cl)cc1Cl)NCCSc1ccc(Cl)cc1	0.2	0.9	-0.21	43*	x	-1
O=C(NCc1cccnc1)C1c2ccccc2C(=O)N1C1CCCCCCC1 (stereo not drawn)	0.5	1.1	0.64	34*	1.1	5
COc1cc(OC)cc(-c2cc3nc(C)c(CCC(=O)NC(C)CCc4ccco4)c(C)n3n2)c1 (stereo not drawn)	0.39	1.7	-0.52	17	0.25	5
O=C(OCn1ncc(Br)c(Br)c1=O)c1ccc(F)cc1	0.21	1	0.21	46*	x	107*
Cc1cc(C)nc(-n2nc(C)cc2NC(=O)c2cccc(S(=O)(=O)N3CCCCC3)c2)n1	2	1.4	1.7	21	x	-4
Cc1ccc2c(c1)[C@@H]1CN(C)CC[C@@H]1N2S(=O)(=O)c1ccc(F)cc1	-1.6	1.3	-0.19	2	x	-3
CCOc1ccc(NC(=O)CSC(N)=O)cc1	-1	1.6	-4.7*	-10	-0.55	-8
CCC(C)NC(=S)NNC(=O)c1ccc(C(C)(C)C)cc1 (stereo not drawn)	0.23	x	-2.3	x	x	x
Cc1cccc2sc(NC(=O)CN(C)S(=O)(=O)c3cccs3)nc12	1.6	1.1	-5	23	-0.52	-3
Cc1ccc(NC(=O)CN(c2cc(C)cc(C)c2)S(=O)(=O)c2c(C)noc2C)nc1	0.16	1.7	-4.5*	25	x	-3
COc1cccc(NC(=O)c2ccccc2-c2nc(-c3cccc(C)c3)no2)c1	-0.6	1.3	-4.1	34*	0.83	-3
O=C(CS(=O)(=O)c1ccccc1)Nc1nc(-c2ccccc2)cs1	0.072	1.3	-4.9*	41*	x	-8
Cc1cc(C)c2c3c(cn2n1)c(=O)n(C)c(=O)n3C	-1.1	x	0.016	x	x	x
Cn1c(-c2ccc(C=O)s2)nc2c3ccccc3c3ccccc3c21	1	1.4	-5.5*	0	x	-1
